Source: PubChem BioAssay
Unmarked numbers belong to inactive results.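 How the source made its calls: active means viability at or below 10% of carrier control in both of two separate runs; inconclusive means viability at or below 10% in only one of the two runs; inactive means the rest.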

assay: reduced viability of SK-BR-3 breast cancer cells – cell-based, 24 h, human, pilot screen (AID 572); details: SK-BR-3 viability, CellTiter-Glo luminescence, at 10 µM, stronger effect = lower value;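 further: compound exposure lasted between 18 and 24 h rather than exactly 24 h; 100% = carrier-treated control wells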

Row | Compound | viability [%]
1 | CCOC(=O)N1CCC(NC(=O)CCc2c(C)nc3c(c(C)nn3C(C)(C)C)c2C)CC1 | 91
2 | Cc1cc2nc(C3CCN(CC4COc5ccccc5O4)CC3)[nH]c2cc1C (stereo not given) | 98.5
3 | CNC(=O)Nc1cccc(C(F)(F)F)c1 | 105
4 | COc1ccccc1C1CC(c2ccc(C)cc2)Nc2ncnn21 (stereo not given) | 107
5 | CCCn1c2ccccc2c2nnc(SCC(=O)OCC)nc21 | 95
6 | Cc1nnc2ccc(N3CCN(c4cccc(C(F)(F)F)c4)CC3)nn12 | 97.5
7 | O=C(Cn1ccc2ccccc2c1=O)NCCC(=O)NC1CCN(Cc2ccccc2)CC1 | 58
8 | Cc1nc(SCC(=O)Nc2ccccc2C(F)(F)F)c2c(=O)n(C)c(=O)n(C)c2n1 | 87
9 | CCOC(=O)N1CCC(NC(=O)CSCc2nc(-c3cccc(OC)c3)oc2C)CC1 | 94.5
10 | COc1cc(C(=O)N2CCC(c3nc(-c4cccnc4)no3)CC2)cc(OC)c1OC | 96
11 | O=C(Nc1ccc2c(c1)OCCO2)c1ccco1 | 83
12 | CCOC(=O)c1cnc(-n2nc(C)cc2C)nc1Nc1cccc(C(C)=O)c1 | 87.5
13 | O=c1[nH]cnc2c1nc(SCc1ccccc1)n2C1OC(CO)C(O)C1O (stereo not given) | 94.5
14 | COc1ccc(CCn2c(-c3ccco3)nc3nc4ccccc4nc32)cc1 | 108
15 | O=S(=O)(c1ccc(-c2csc(-c3cccnc3)n2)cc1)N1CCCCC1 | 106
16 | CCCOc1nc(N)c(C#N)c(-c2ccccc2F)c1C#N | 98.5
17 | COc1cc(OC)c(OC)cc1CN(C)CCc1ccccn1 | 104
18 | CCOC(=O)c1c(-c2cccs2)csc1NC(=O)CCCC(=O)O | 110
19 | Cc1cccc(-c2c3c(=O)n(C)c(=O)n(C)c3cn2-c2ccc(O)cc2)c1 | 102
20 | CCN(C(=O)CCc1nc(-c2ccccc2F)no1)c1cc(OC)ccc1OC | 87.5

Row | Compound | viability [%]
21 | CCc1nc(SCC(=O)Nc2nccs2)c2oc3ccccc3c2n1 | 91
22 | Cc1c(C#N)sc2nc(-c3ccccc3)nc(N3CCCC3)c12 | 85.5
23 | Cc1cccc(N=C2NC(=O)CS2)c1C | 108
24 | COCCNC(=O)c1ccc2c(c1)nc(C)n2-c1cccc(F)c1 | 129
25 | CCOC(=O)c1[nH]c2ccc(C)cc2c1N=C(C)N(C)C | 100
26 | COc1ccc2nc(N3CCC(C)CC3)c(C#N)cc2c1 | 108
27 | Cc1ccccc1NS(=O)(=O)c1cc(S(C)(=O)=O)ccc1Cl | 96
28 | Cc1cc(C)c2c(N)c(C(=O)N3CCN(c4ncccn4)CC3)sc2n1 | 104
29 | Cc1cc(C)n2nc3nc(N4CCCCC4)nc(-c4ccco4)c3c2n1 | 81.5
30 | O=C(O)c1cc(=O)cc(C(=O)O)[nH]1 | 80.5
31 | COc1ccc(NC(C)=O)cc1NC(=O)CN1CCN(c2ccccn2)CC1 | 96
32 | CCOC(=O)c1cccc(NC(=O)CS(=O)(=O)Cc2nc(-c3cccc(OC)c3)oc2C)c1 | 99.5
33 | O=C(CCc1nc2ccccc2s1)OCC(=O)N1CCN(C(=O)c2ccco2)CC1 | 117
34 | Cc1ccccc1CS(=O)(=O)Cc1ccc(C(=O)NCCCN2CCOCC2)o1 | 77
35 | CCOC(=O)c1cccc(NC(=O)Cn2cnc3c2c(=O)n(C)c(=O)n3C)c1 | 104
36 | O=C(Nc1ccon1)c1csc2c1CCCC2 | 92.5
37 | CC(C)(C)n1ncc2c(=O)n(CC(=O)NCCc3ccccc3)cnc21 | 88
38 | Cc1cccc2sc(NC(=O)CN(C)S(=O)(=O)c3cccs3)nc12 | 76.5
39 | CCOC(=O)c1cccc(NC(=O)CSc2nnc(C3CCCCC3)n2C)c1 | 91
40 | CCCc1nnc2n1N=C(c1ccc(OC)c(OC)c1)CS2 | 85
